LDHA block = LDHA (human) enzyme inhibition. P00338. activity change, % (values are at about 110 or 230 µM). 0.15% of 480,000 active. purified LDHA, NADH/diaphorase-resazurin fluorescence; active compounds read low; in the data active = activity change below about -30%; inconclusive = mostly about -25% to -30%;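 note: plate controls were DMSO wells for no effect and wells without enzyme for full effect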
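Human LDH5 at 2 nM final in Tris HCl pH 7.4 with 0.06 mM NADH and 0.2 mM pyruvate, reacted 5 minutes at room temperature. Remaining NADH coupled via diaphorase/resazurin; resorufin fluorescence read at 0 and 20 minutes, normalized to enzyme-free and DMSO wells.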
mIDH1 inhibitor = inhibitors of human mutant IDH1 R132H | IDH1-R132H enzyme, NADPH consumption, diaphorase/resazurin fluorescence | Potency, µM (top dose mostly 76.6 µM), inactives show at the top dose activity change, negative = inhibition, actives largely listed as inhibitors | 0.093% of 390,000 active | AID 602179; note: potency is the fitted concentration of half-maximal effect; % is set by controls: 0 for no effect and ±100 for the full control effect; nearly all actives have a fitted effect of over 65% in size
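IDH1-R132H (0.5 ug/mL) preincubated 30 min with compound, then NADPH (0.016 mM) and alpha-KG (2 mM) added; 80 min at RT, pH 7.5. Remaining NADPH coupled via diaphorase/resazurin to fluorescence (540/590 nm); concentration-response curves normalized to no-enzyme control.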
A549 viability = counter-screen for Nrf2 inhibitors: cytotoxicity in A549 cells. A549 ARE-Fluc cells, CellTiter-Fluor viability, 18-24 h. Potency, µM (series often up to 46 µM), without a hit: at the highest dose activity change, negative = cytotoxicity, actives largely listed as inhibitors. 0.16% of 390,000 active; note: potency is the fitted concentration of half-maximal effect; % is set by controls: 0 for no effect and ±100 for the full control effect
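A549 ARE_Fluc cells in 5% FBS OPTI-MEM were exposed to compounds in concentration-response for 18-24 h at 37 deg C. Viability was read by CellTiter-Fluor fluorescence (Ex 405/Em 525) after 30 min, before the luciferase read.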
Nrf2 activator = activators of Nrf2 (ARE) signaling; AREc32 ARE-luciferase reporter (MCF7-derived line), luminescence, 24 h; Potency, µM (highest dose often 46.1 µM), for the others: at the top dose activation, usual class: activators; 0.31% of 410,000 active; note: potency is the fitted concentration of half-maximal effect; % of control where 0% means no effect; nearly all actives have a fitted effect of over 65% in size
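Quantitative high-throughput format: AREc32 reporter cells, 1000 per well, received compound by pin transfer and were incubated 24 hr at 37 deg C, 5% CO2, before Steady-Glo luminescence detection.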
ALOX12 inh = ALOX12 (human) lipoxygenase inhibition | P18054 | purified 12hLO, xylenol orange hydroperoxide absorbance | Potency, µM (series often up to 108 µM), for inactives: at the top dose activity change, negative = inhibition, actives largely listed as inhibitors | 1.1% of 580,000 active; note: potency is the fitted concentration of half-maximal effect; % is set by controls: 0 for no effect and ±100 for the full control effect
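Purified human 12hLO at 150 nM in 25 mM Hepes, 0.01% Triton X-100, pH 7.0, preincubated 15 min at room temperature with compound. Reaction started with 40 uM arachidonic acid, 30 min at room temperature. Hydroperoxide measured by Fe-xylenol orange, 573/405 nm absorbance ratio.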
Nrf2 block = inhibitors of Nrf2 signaling; Potency, µM (titrated, usually from 46 µM), for inactives: at the top dose activity change, negative = inhibition, actives largely listed as inhibitors; A549 ARE-Fluc reporter, luciferase luminescence, 18-24 h; AID 504444; 2.1% of 360,000 active; note: potency is the fitted concentration of half-maximal effect; % is set by controls: 0 for no effect and ±100 for the full control effect; nearly all actives have a fitted effect of over 60% in size
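A549 ARE_Fluc cells (5000/well, 5% FBS OPTI-MEM) pre-incubated 2 h, then treated with compounds 18-24 h at 37C/5% CO2 in concentration-response. CellTiter-Fluor viability read first; BugLite luciferase luminescence after 15 min at room temperature gives Nrf2 activity.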
An asterisk follows results filed as active; [ ] = another dose, or the depositor's remark. In the library only some 2.7% were active in any assay of this set; here they are far more common. Unless noted, calls come from the whole dose curve; as a rule, active = well fitted curve in the direction sought with a large enough effect; inconclusive = small, poorly fitted or top-dose-only effect, or another doubt; inactive = no such curve, though single readings can be large; an effect the other way counts as inactive or inconclusive.

What do the screens show for `CC(=O)C1=C(C)Oc2ncn3nc(-c4ccco4)nc3c2C1c1ccco1` (centres undefined)?
LDHA block: -7.5; ALOX12 inh: -56.3%

How did Cc1cc(C)c(-n2c(SCc3nc4ccccc4s3)n[nH]c2=O)c(C)c1 do in these assays?
LDHA block: -6.3; mIDH1 inhibitor: -2.2%; A549 viability: -21.1%; Nrf2 activator: -0.3%; ALOX12 inh: 0.0%; Nrf2 block: 16.4µM*

Results for Cn1c(=O)c2sccc2n(CC(=O)NCC2CCCO2)c1=O (centres undefined) ?
LDHA block: -40.6*; ALOX12 inh: -19.2%

Results for CC(=O)Nc1ccc(C(=O)OCC(=O)c2ccc(C)c([N+](=O)[O-])c2)cc1 ?
LDHA block: 2.2; mIDH1 inhibitor: 1.9%; A549 viability: 2.0%; Nrf2 activator: -0.3%; ALOX12 inh: 96.0%; Nrf2 block: -17.1%

How did COc1ccccc1Nc1nc(-c2ccc3c(c2)CCC(=O)N3)cs1 do in these assays?
LDHA block: -31.3*; ALOX12 inh: 10µM*

How did Clc1ccc(-n2cnnn2)cc1 do in these assays?
LDHA block: -4.4; mIDH1 inhibitor: 1.6%; A549 viability: 3.2%; Nrf2 activator: -0.5%; ALOX12 inh: -14.6%; Nrf2 block: 0.9%

What do the screens show for `NC(=S)Nc1nc2ccccc2s1`?
LDHA block: -6.0; mIDH1 inhibitor: 1.8%; A549 viability: -5.4%; Nrf2 activator: inconclusive; ALOX12 inh: 6.31µM*; Nrf2 block: inconclusive

How did CCOC(=O)C1CCCN(CC(=O)N2CCCc3c2c(=O)oc2ccc(OCc4ccccc4)cc32)C1 (centres undefined) do in these assays?
LDHA block: 6.4; mIDH1 inhibitor: -10.7%; A549 viability: -0.7%; Nrf2 activator: 3.5%; ALOX12 inh: 22.4µM*; Nrf2 block: inconclusive

What do the screens show for `N#Cc1nc(/C=C/c2ccccc2)oc1NCc1ccccc1`?
LDHA block: 10.3; ALOX12 inh: inconclusive

How did CCOC(=O)C1=C(CN2CCCCC2)NC(=O)NC1c1cc(C)ccc1C (centres undefined) do in these assays?
LDHA block: 2.4; mIDH1 inhibitor: -1.3%; A549 viability: -4.1%; Nrf2 activator: 0.7%; ALOX12 inh: -8.8%; Nrf2 block: -3.8%

Results for CC(Sc1ncc(C(F)(F)F)cc1Cl)C(N)=O (centres undefined) ?
LDHA block: -6.3; ALOX12 inh: 9.9%

How did O=C(NCCC1=CCCCC1)c1coc(=O)c(Br)c1 do in these assays?
LDHA block: -2.2; mIDH1 inhibitor: 1.5%; A549 viability: -27.6%; Nrf2 activator: 12.6µM*; ALOX12 inh: -18.3%; Nrf2 block: inconclusive

Results for CCN1C(=O)[C@H]2[C@@H](c3ccc(-c4ccccc4)cc3)N3CCC[C@@]3(C(=O)OC)[C@H]2C1=O ?
LDHA block: -6.9; mIDH1 inhibitor: -2.1%; A549 viability: -2.1%; Nrf2 activator: 2.2%; ALOX12 inh: inconclusive; Nrf2 block: 14.6µM*

How did COc1ccc(CNC(=O)c2csc(Cc3ccc(Cl)cc3)n2)cc1 do in these assays?
LDHA block: -5.9; mIDH1 inhibitor: 10.4%; A549 viability: 8.9%; Nrf2 activator: 2.7%; ALOX12 inh: -22.1%; Nrf2 block: 23.1µM*

Results for O=C(CSc1ncnc2ccccc12)N(C1CCCC1)C1CCS(=O)(=O)C1 (centres undefined) ?
LDHA block: -1.2; ALOX12 inh: 12.6%

How did O=C(NC1CCCCC1)c1cc2c(F)cccc2s1 do in these assays?
LDHA block: -0.3; ALOX12 inh: inconclusive

What do the screens show for `COc1ccc(N2CCN(C(CNC(=O)C(=O)NCc3cccnc3)c3ccco3)CC2)cc1` (centres undefined)?
LDHA block: -3.7; mIDH1 inhibitor: 1.1%; A549 viability: -1.8%; Nrf2 activator: -0.4%; ALOX12 inh: -1.2%; Nrf2 block: 6.8%

How did CCc1ccc(OC)c(S(=O)(=O)Nc2ccc(Cc3ccncc3)cc2)c1 do in these assays?
LDHA block: -0.1; mIDH1 inhibitor: 2.6%; A549 viability: -22.6%; Nrf2 activator: 6.9%; ALOX12 inh: -29.1%; Nrf2 block: 18.4µM*
